Source: PubChem BioAssay AID1159580 (chemical genetic matrix, 2015)
Where “and” joins values, the source holds several entries; their conditions need not be identical. Identical values can stand only once. Hit rate of the full screen: of about 5,500 compounds, about 2,000 (36%) were called active. Roughly 18% stayed inconclusive and do not appear here. No stated cut-off is given here; in the data, active means normalized growth mostly below about 0.91 (no sharp cut-off); inconclusive means no clear call, values can overlap the other calls; inactive means mostly above about 0.92. The list shows a part of the results.

Test: chemical genetic growth profiling, strain panel (AID 1159580);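 further: tested at 20 µM; growth read once vehicle control cultures reached saturation at 30 °C; 1 = growth at the plate median or of vehicle wells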
Settings: S. cerevisiae deletion strains, growth OD

Measured: normalized growth

CN1CCC(=C2c3ccccc3Sc3ccccc32)CC1
inactive: locus YAL013W, strain DEP1, stronger effect = lower value 0.994 | locus YAL021C, strain ccr4, stronger effect = lower value 0.936 | locus YAL026C, strain drs2, stronger effect = lower value 0.994 | locus YAL030W, strain snc1, stronger effect = lower value 1.03 | locus YBL061C, strain skt5, stronger effect = lower value 1.04 | locus YBR009C, strain hhf1, stronger effect = lower value 1.06 | locus YBR023C, strain chs3, stronger effect = lower value 1.02 | locus YBR171W, strain sec66, stronger effect = lower value 1.04 | locus YBR229C, strain ROT2, stronger effect = lower value 0.998 | locus YBR231C, strain swc5, stronger effect = lower value 1.05 | locus YBR279W, strain paf1, stronger effect = lower value 1.02 | locus YCL011C, strain gbp2, stronger effect = lower value 1.04 | locus YCL016C, strain dcc1, stronger effect = lower value 1.03 | locus YCL029C, strain bik1, stronger effect = lower value 1.05 | locus YCL061C, strain MRC1, stronger effect = lower value 1.04 | locus YCL069W, strain vba3, stronger effect = lower value 1.02 | locus YCR088W, strain abp1, stronger effect = lower value 1.03 | locus YDL005C, strain med2, stronger effect = lower value 1.05 | locus YDL035C, strain GPR1, stronger effect = lower value 0.951 | locus YDL040C, strain nat1, stronger effect = lower value 1.01 | locus YDL074C, strain BRE1, stronger effect = lower value 0.986 | locus YDL101C, strain DUN1, stronger effect = lower value 1.03 | locus YDL134C, strain PPH21, stronger effect = lower value 1.01 | locus YDL185W, strain tfp1, stronger effect = lower value 1.01 | locus YDL192W, strain arf1, stronger effect = lower value 1.01 | locus YDR001C, strain nth1, stronger effect = lower value 1.02 | locus YDR069C, strain doa4, stronger effect = lower value 1.02 | locus YDR101C, strain arx1, stronger effect = lower value 1.01 | locus YDR150W, strain NUM1, stronger effect = lower value 1.01 | locus YDR159W, strain sac3, stronger effect = lower value 1.07 | locus YDR162C, strain NBP2, stronger effect = lower value 1.01 | locus YDR195W, strain ref2 1.11 | locus YDR297W, strain sur2, stronger effect = lower value 1.03 | locus YDR318W, strain mcm21, stronger effect = lower value 1.01 | locus YDR334W, strain swr1, stronger effect = lower value 1.03 | locus YDR335W, strain msn5, stronger effect = lower value 1.02 | locus YDR388W, stronger effect = lower value 0.955 | locus YDR392W, strain spt3, stronger effect = lower value 0.982 | locus YDR502C, strain sam2, stronger effect = lower value 0.995 | locus YEL003W, strain gim4, stronger effect = lower value 1.03 | locus YEL037C, strain rad23, stronger effect = lower value 1.02 | locus YEL061C, strain CIN8 (second series), stronger effect = lower value 1.02 | locus YEL061C, strain CIN8, stronger effect = lower value 1.01 | locus YER015W, strain faa2, stronger effect = lower value 1.01 | locus YER016W, strain bim1, stronger effect = lower value 1.03 | locus YER110C, stronger effect = lower value 1.01 | locus YER111C, strain swi4, stronger effect = lower value 1.03 | locus YER155C, strain BEM2 (second series), stronger effect = lower value 1.03 | locus YER155C, strain BEM2, stronger effect = lower value 1.01 | locus YER167W, strain BCK2, stronger effect = lower value 1.01 | locus YFR010W, strain ubp6, stronger effect = lower value 0.999 | locus YGL078C, strain dbp3, stronger effect = lower value 1.01 | locus YGL086W, strain mad1, stronger effect = lower value 0.99 | locus YGL167C, strain pmr1, stronger effect = lower value 1.03 | locus YGL173C, strain kem1, stronger effect = lower value 1.04 | locus YGL227W, strain vid30, stronger effect = lower value 1.03 | locus YGL240W, strain doc1, stronger effect = lower value 1.06 | locus YGL248W, strain PDE1, stronger effect = lower value 1 | locus YGL253W, strain hxk2, stronger effect = lower value 1.01 | locus YGR078C, strain PAC10, stronger effect = lower value 0.977 | locus YGR135W, strain pre9, stronger effect = lower value 0.934 | locus YGR229C, strain SMI1, stronger effect = lower value 0.839 | locus YHR013C, strain ard1, stronger effect = lower value 0.934 | locus YHR027C, strain rpn1, stronger effect = lower value 1.02 | locus YHR030C, strain SLT2, stronger effect = lower value 1.01 and 0.969 | locus YHR079C, strain IRE1 (second series), stronger effect = lower value 1.02 | locus YHR079C, strain IRE1, stronger effect = lower value 0.986 | locus YHR094C, strain hxt1, stronger effect = lower value 1.01 | locus YHR129C, strain ARP1, stronger effect = lower value 1.01 | locus YHR142W, strain chs7, stronger effect = lower value 0.98 | locus YHR200W, strain rpn10, stronger effect = lower value 1.01 | locus YIL066C, strain RNR3, stronger effect = lower value 1.01 | locus YIL073C, strain SPO22, stronger effect = lower value 1.01 | locus YIL125W, strain kgd1, stronger effect = lower value 1 | locus YIR030C, strain dcg1, stronger effect = lower value 1.02 | locus YJL092W, strain hpr5, stronger effect = lower value 1.02 | locus YJL095W, strain BCK1 (second series), stronger effect = lower value 1.02 | locus YJL095W, strain BCK1, stronger effect = lower value 0.974 and 0.973 | locus YJL115W, strain asf1, stronger effect = lower value 1.02 | locus YJL129C, strain trk1, stronger effect = lower value 1.07 | locus YJL134W, strain LCB3, stronger effect = lower value 0.994 | locus YJL154C, strain vps35, stronger effect = lower value 1.01 | locus YJL164C, strain tpk1, stronger effect = lower value 1.02 | locus YJL166W, strain qcr8, stronger effect = lower value 1.03 | locus YJL168C, strain set2, stronger effect = lower value 1.01 | locus YJL187C, strain SWE1 (second series), stronger effect = lower value 1.02 | locus YJL187C, strain SWE1, stronger effect = lower value 1.02 | locus YJR043C, strain POL32, stronger effect = lower value 1.07 | locus YJR066W, strain TOR1, stronger effect = lower value 0.956
active: locus YBR021W, strain FUR4, stronger effect = lower value 0.775 | locus YDR137W, strain rgp1, stronger effect = lower value 1.2 [resistant] | locus YGR252W, strain gcn5, stronger effect = lower value 0.765
